Data taken from the supplement of paper PMC8728848.
Many of the other results were omitted from the sample, so the strongest signals are more common in it than they were.

Experiments:
Test in all cases: glycan array binding signal (z-score within array); higher = stronger binding
Settings in all cases: glycan notation: IUPAC condensed, linker removed
[1] = target: GlcNAc(b1-3)Gal(b1-4)GlcNAc(b1-3)Gal(b1-4)GlcNAc(b1-3)Gal(b1-4)GlcNAc(b1-3)Gal(b1-4)GlcNAc(b1-2)Man(a1-3)[GlcNAc(b1-3)Gal(b1-4)GlcNAc(b1-3)Gal(b1-4)GlcNAc(b1-3)Gal(b1-4)GlcNAc(b1-3)Gal(b1-4)GlcNAc(b1-2)Man(a1-6)]Man(b1-4)GlcNAc(b1-4)GlcNAc
How it was run: (§1)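 From the Consortium for Functional Glycomics database, 3228 arrays were curated, keeping only those whose protein sequence was available. Binding is given as a within-array Z-score averaged across arrays sharing a protein sequence and across linkers. Negative Z-scores can be read as non-binding.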

[2] = target: GlcNAc(b1-3)Gal(b1-4)GlcNAc(b1-3)Gal(b1-4)GlcNAc(b1-3)Gal(b1-4)GlcNAc(b1-3)Gal(b1-4)GlcNAc(b1-2)Man(a1-3)[GlcNAc(b1-3)Gal(b1-4)GlcNAc(b1-3)Gal(b1-4)GlcNAc(b1-3)Gal(b1-4)GlcNAc(b1-3)Gal(b1-4)GlcNAc(b1-2)Man(a1-6)]Man(b1-4)GlcNAc(b1-4)[Fuc(a1-6)]GlcNAc
How it was run: as §1

[3] = target: GlcNAc(b1-3)Gal(b1-4)GlcNAc(b1-3)Gal(b1-4)GlcNAc(b1-3)Gal(b1-4)GlcNAc(b1-3)Gal(b1-4)GlcNAc(b1-2)[GlcNAc(b1-3)Gal(b1-4)GlcNAc(b1-3)Gal(b1-4)GlcNAc(b1-3)Gal(b1-4)GlcNAc(b1-3)Gal(b1-4)GlcNAc(b1-6)]Man(a1-6)[GlcNAc(b1-3)Gal(b1-4)GlcNAc(b1-3)Gal(b1-4)GlcNAc(b1-3)Gal(b1-4)GlcNAc(b1-3)Gal(b1-4)GlcNAc(b1-2)Man(a1-3)]Man(b1-4)GlcNAc(b1-4)[Fuc(a1-6)]GlcNAc
How it was run: as §1

[4] = target: GlcNAc(b1-3)Gal(b1-4)GlcNAc(b1-3)Gal(b1-4)GlcNAc(b1-3)GalNAc
How it was run: as §1

[5] = target: GlcNAc(b1-3)Gal(b1-4)GlcNAc(b1-3)[GlcNAc(b1-3)Gal(b1-4)GlcNAc(b1-3)]GalNAc
How it was run: as §1

[6] = target: Neu5Ac(a2-3)Gal(b1-3)GalNAc(b1-3)Gal(b1-4)GlcNAc
How it was run: as §1

[7] = target: Neu5Ac(a2-3)Gal(b1-3)GalNAc(b1-4)[Neu5Ac(a2-3)]Gal(b1-4)Glc
How it was run: as §1

[8] = target: Neu5Ac(a2-3)Gal(b1-3)GlcNAc(b1-2)Man
How it was run: as §1

[9] = target: Neu5Ac(a2-3)Gal(b1-3)GlcNAc(b1-3)Gal(b1-4)GlcNAc
How it was run: as §1

[10] = target: Neu5Ac(a2-3)Gal(b1-3)]Neu5Ac(a2-3)Gal(b1-4)]GlcNAc
How it was run: as §1

[11] = target: Neu5Ac(a2-6)Gal(b1-4)GlcNAc(b1-2)Man(a1-3)[Neu5Ac(a2-3)Gal(b1-4)GlcNAc(b1-2)Man(a1-6)]Man(b1-4)GlcNAc(b1-4)GlcNAc
How it was run: as §1

[12] = target: Neu5Ac(a2-6)Gal(b1-4)GlcNAc(b1-2)Man(a1-6)Man(b1-4)GlcNAc(b1-4)GlcNAc
How it was run: as §1

[13] = target: Neu5Gc(a2-6)Gal(b1-4)GlcNAc
How it was run: as §1

B1: Jacalin (Artocarpus integrifolia) (protein)
chain: MAYSSLLSLSVLALLFSISSADTRKWFLANGINQNPIGIIEAAVGVSEDLLNLNGMEAKNDEQSGISQTVIVGPWGAKVSTSSNGKAFDDGAFTGIREINLSYNKETAIGDFQVVYDLNGSPYVGQNHKSFITGFTPVKISLDFPSEYIMEVSGYTGNVSGYVVVRSLTFKTNKKTYGPYGVTSGTPFNLPIENGLIVGFKGSIGYWLDYFSMYLSL
glycan array binding signal (z-score) [1]: 4.05 | glycan array binding signal (z-score) [2]: 4.23 | glycan array binding signal (z-score) [3]: 5.64 | glycan array binding signal (z-score) [4]: 1.03 | glycan array binding signal (z-score) [5]: 0.857 | glycan array binding signal (z-score) [6]: -0.336 | glycan array binding signal (z-score) [7]: -0.262 | glycan array binding signal (z-score) [8]: -0.194 | glycan array binding signal (z-score) [9]: -0.274 | glycan array binding signal (z-score) [10]: -0.263 | glycan array binding signal (z-score) [11]: -0.241 | glycan array binding signal (z-score) [12]: -0.259 | glycan array binding signal (z-score) [13]: -0.247
